# Results reported in PubChem BioAssay (NCATS).
# Records with an inconclusive call do not appear. Where a call stands in place of a potency, no number is given. Unmarked numbers belong to inactive results. Activity calls are given as the source filed them. Calls come from the whole dose curve; as a rule, active = well fitted curve in the direction sought with a large enough effect; inconclusive = small, poorly fitted or top-dose-only effect, or another doubt; inactive = no such curve, though single readings can be large; an effect the other way counts as inactive or inconclusive.
# Legend:
# MCC-26 = experiment: qHTS assay to identify novel small-molecules to repurpose for Merkel cell carcinoma treatment (AID 1296009); details: MCC and control cell lines, CellTiter-Glo viability, 72 h; series mostly up to 46 µM; note: nearly all actives have a fitted effect of over 60% in size; note: potency is the fitted concentration of half-maximal effect
# Method in brief: (§1)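 Luminescence from CellTiter-Glo, read 10 min after addition at room temperature, reported viability following a 72 hr, 37 degree celsius treatment with NPC or MIPE compounds in titration; values normalized to plate controls.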
# MKL-1 = experiment: as above; details: MCC and control cell lines, CellTiter-Glo viability, 72 h; series mostly up to 46 µM
# Method in brief: as §1
# UISO = experiment: as above; details: MCC and control cell lines, CellTiter-Glo viability, 72 h; series mostly up to 46 µM
# Method in brief: as §1
# WaGa = experiment: as above; details: MCC and control cell lines, CellTiter-Glo viability, 72 h; series mostly up to 46 µM
# Method in brief: as §1
# C33A = experiment: Primary qHTS to identify gynecologic anti-cancer compounds using libraries of approved drugs and bioactive compounds (AID 1345084); details: Gynecologic cancer cell panel viability, ATPlite luminescence, 48 h; series mostly up to 57.5 µM; note: nearly all actives have a fitted effect of over 55% in size
# Method in brief: (§2)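 Luminescence from the ATPlite ATP-monitoring reagent indicates viable cell number; lower signal means cytotoxicity. Cells received compound 16 h after seeding and were exposed for 48 h across five concentrations.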
# CAOV3 = experiment: as above; details: Gynecologic cancer cell panel viability, ATPlite luminescence, 48 h; series mostly up to 57.5 µM
# Method in brief: as §2
# CASKI = experiment: as above; details: Gynecologic cancer cell panel viability, ATPlite luminescence, 48 h; series mostly up to 57.5 µM
# Method in brief: as §2
# Es-2 = experiment: as above; details: Gynecologic cancer cell panel viability, ATPlite luminescence, 48 h; series mostly up to 57.5 µM
# Method in brief: as §2
# HeLa = experiment: as above; details: Gynecologic cancer cell panel viability, ATPlite luminescence, 48 h; series mostly up to 57.5 µM
# Method in brief: as §2
# Hek293T = experiment: as above; details: Gynecologic cancer cell panel viability, ATPlite luminescence, 48 h, control line for the selectivity index; series mostly up to 57.5 µM
# Method in brief: as §2
# JEG-3 = experiment: as above; details: Gynecologic cancer cell panel viability, ATPlite luminescence, 48 h; series mostly up to 57.5 µM
# Method in brief: as §2
# OV90 = experiment: as above; details: Gynecologic cancer cell panel viability, ATPlite luminescence, 48 h; series mostly up to 57.5 µM
# Method in brief: as §2
# PA-1 = experiment: as above; details: Gynecologic cancer cell panel viability, ATPlite luminescence, 48 h; series mostly up to 57.5 µM
# Method in brief: as §2
# SKOV3 = experiment: as above; details: Gynecologic cancer cell panel viability, ATPlite luminescence, 48 h; series mostly up to 57.5 µM
# Method in brief: as §2
# Tov-21-G = experiment: as above; details: Gynecologic cancer cell panel viability, ATPlite luminescence, 48 h; series mostly up to 57.5 µM
# Method in brief: as §2
# Tov112D = experiment: as above; details: Gynecologic cancer cell panel viability, ATPlite luminescence, 48 h; series mostly up to 57.5 µM
# Method in brief: as §2
# [1] = Drug repurposing screens with cells derived from glioblastoma tumor samples (AID 1345199); details: GBM patient neurospheres viability, ATP luminescence, 48 h; note: nearly all actives have a fitted effect of over 40% in size; note: potency is the fitted concentration of half-maximal effect
# Method in brief: (§3)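 Primary testing used CD133+ neurospheres from four GBM patients, seven concentrations, 48 h exposure and ATP-based viability; confirmation added three slower-growing patient lines.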
# astro = experiment: as above; details: viability, ATP luminescence, 48 h; series mostly up to 45.9 µM
# Method in brief: as §3
# MKL-2 = experiment: qHTS assay to identify novel small-molecules to repurpose for Merkel cell carcinoma treatment (AID 1296009); details: MCC and control cell lines, CellTiter-Glo viability, 72 h; series mostly up to 46 µM; note: nearly all actives have a fitted effect of over 60% in size; note: potency is the fitted concentration of half-maximal effect
# Method in brief: as §1
# [2] = at 45.9 µM (top of the series), tumour line B
# [3] = at 45.9 µM (top of the series), tumour line D
# [4] = at 46.1 µM (top of the series), tumour line C
# [5] = at 46 µM (top of the series), tumour line A
smiles,measurement,setting,value
CC(=O)OC(C)C[N+](C)(C)C (centres undefined),Potency,MCC-26,inactive
same,Potency,MKL-1,inactive
same,Potency,UISO,inactive
same,Potency,WaGa,inactive
same,Potency,C33A,inactive
same,Potency,CAOV3,inactive
same,Potency,CASKI,inactive
same,Potency,Es-2,inactive
same,Potency,HeLa,inactive
same,Potency,Hek293T,inactive
same,Potency,JEG-3,inactive
same,Potency,OV90,inactive
same,Potency,PA-1,inactive
same,Potency,SKOV3,inactive
same,Potency,Tov-21-G,inactive
same,Potency,Tov112D,inactive
same,"activity, negative = cell killing","[1]; at 20 µM (top of the series), tumour line C",12%
same,"activity, negative = cell killing","[1]; at 21.2 µM (top of the series), tumour line B",6.44%
same,"activity, negative = cell killing","[1]; at 21.2 µM (top of the series), tumour line D",-7.66%
same,"activity, negative = cell killing","[1]; at 21.3 µM (top of the series), tumour line A",-14.4%
same,Potency,astro,inactive
CC(N=C(NC#N)Nc1ccncc1)C(C)(C)C (centres undefined),Potency,MCC-26,inactive
same,Potency,MKL-1,inactive
same,Potency,MKL-2,inactive
same,Potency,UISO,inactive
same,Potency,WaGa,inactive
same,Potency,C33A,inactive
same,Potency,CAOV3,inactive
same,Potency,CASKI,inactive
same,Potency,Es-2,inactive
same,Potency,Hek293T,inactive
same,Potency,OV90,inactive
same,Potency,PA-1,inactive
same,Potency,SKOV3,inactive
same,Potency,Tov-21-G,inactive
same,Potency,Tov112D,inactive
same,"activity, negative = cell killing",[1]; [2],-17.7%
same,"activity, negative = cell killing",[1]; [3],-6.7%
same,"activity, negative = cell killing",[1]; [4],-1.36%
CCOC(=O)C1=C(C)NC(C)=C(C(=O)OC)C1c1cccc([N+](=O)[O-])c1 (centres undefined),Potency,MCC-26,inactive
same,Potency,MKL-1,inactive
same,Potency,MKL-2,inactive
same,Potency,UISO,inactive
same,Potency,WaGa,inactive
same,Potency,C33A,inactive
same,Potency,CASKI,inactive
same,Potency,Es-2,inactive
same,Potency,HeLa,inactive
same,Potency,Hek293T,inactive
same,Potency,JEG-3,inactive
same,Potency,OV90,inactive
same,Potency,PA-1,inactive
same,Potency,SKOV3,inactive
same,Potency,Tov-21-G,inactive
same,Potency,Tov112D,inactive
same,"activity, negative = cell killing",[1]; [2],3.31%
same,"activity, negative = cell killing",[1]; [3],-28.4%
same,"activity, negative = cell killing",[1]; [4],-23.9%
same,Potency,[1]; tumour line A,11.2 µM (active)
same,Potency,astro,inactive
Cc1nnc(SCC2=C(C(=O)O)N3C(=O)[C@@H](NC(=O)Cn4cnnn4)[C@H]3SC2)s1,Potency,MCC-26,inactive
same,Potency,MKL-1,inactive
same,Potency,MKL-2,13.3 µM (active)
same,Potency,UISO,inactive
same,Potency,C33A,inactive
same,Potency,CAOV3,inactive
same,Potency,CASKI,inactive
same,Potency,Es-2,inactive
same,Potency,HeLa,inactive
same,Potency,Hek293T,inactive
same,Potency,JEG-3,inactive
same,Potency,OV90,inactive
same,Potency,PA-1,inactive
same,Potency,SKOV3,inactive
same,Potency,Tov-21-G,inactive
same,Potency,Tov112D,inactive
same,"activity, negative = cell killing",[1]; [2],-10.7%
same,"activity, negative = cell killing",[1]; [3],-8.75%
same,"activity, negative = cell killing",[1]; [4],-9.01%
same,Potency,astro,inactive
CCCN(CCC)C(=O)C(CCC(=O)O)NC(=O)c1ccccc1 (centres undefined),Potency,MCC-26,inactive
same,Potency,MKL-1,inactive
same,Potency,MKL-2,inactive
same,Potency,UISO,inactive
same,Potency,WaGa,inactive
same,Potency,C33A,inactive
same,Potency,CAOV3,inactive
same,Potency,CASKI,inactive
same,Potency,Es-2,inactive
same,Potency,Hek293T,inactive
same,Potency,JEG-3,inactive
same,Potency,OV90,inactive
same,Potency,PA-1,inactive
same,Potency,SKOV3,inactive
same,Potency,Tov-21-G,inactive
same,Potency,Tov112D,inactive
same,"activity, negative = cell killing",[1]; [2],1.78%
same,"activity, negative = cell killing",[1]; [3],-1.59%
same,"activity, negative = cell killing",[1]; [5],-28.4%
same,"activity, negative = cell killing",[1]; [4],-13.4%
same,Potency,astro,inactive
CN(C)C(=O)Oc1cccc([N+](C)(C)C)c1,Potency,MCC-26,inactive
same,Potency,MKL-1,inactive
same,Potency,MKL-2,inactive
same,Potency,UISO,inactive
same,Potency,WaGa,inactive
same,Potency,C33A,inactive
same,Potency,CASKI,inactive
same,Potency,Es-2,inactive
same,Potency,HeLa,inactive
same,Potency,Hek293T,inactive
same,Potency,JEG-3,inactive
same,Potency,OV90,inactive
same,Potency,PA-1,inactive
same,Potency,SKOV3,inactive
same,Potency,Tov-21-G,inactive
same,Potency,Tov112D,inactive
same,"activity, negative = cell killing",[1]; [2],-0.104%
same,"activity, negative = cell killing",[1]; [3],10.8%
same,"activity, negative = cell killing",[1]; [5],-24.8%
same,"activity, negative = cell killing",[1]; [4],-4.3%
same,Potency,astro,inactive
CNCCC(Oc1ccccc1OC)c1ccccc1 (centres undefined),Potency,MCC-26,inactive
same,Potency,MKL-1,inactive
same,Potency,MKL-2,inactive
same,Potency,UISO,inactive
same,Potency,WaGa,inactive
same,Potency,C33A,inactive
same,Potency,CASKI,inactive
same,Potency,Es-2,inactive
same,Potency,HeLa,inactive
same,Potency,Hek293T,inactive
same,Potency,JEG-3,inactive
same,Potency,PA-1,inactive
same,Potency,SKOV3,inactive
same,Potency,Tov-21-G,inactive
same,Potency,Tov112D,inactive
same,"activity, negative = cell killing",[1]; [2],-10.4%
same,"activity, negative = cell killing",[1]; [3],-19.1%
same,"activity, negative = cell killing",[1]; [4],-16.2%
same,Potency,[1]; tumour line A,12.6 µM (active)
same,Potency,astro,inactive
CCCCCN(CCCCC)C(=O)C(CCC(=O)O)NC(=O)c1ccc(Cl)c(Cl)c1 (centres undefined),Potency,MCC-26,inactive
same,Potency,MKL-1,inactive
same,Potency,MKL-2,inactive
same,Potency,UISO,inactive
same,Potency,WaGa,inactive
same,Potency,C33A,inactive
same,Potency,CAOV3,inactive
same,Potency,CASKI,inactive
same,Potency,Es-2,inactive
same,Potency,Hek293T,inactive
same,Potency,JEG-3,inactive
same,Potency,OV90,inactive
same,Potency,PA-1,inactive
same,Potency,SKOV3,inactive
same,Potency,Tov-21-G,inactive
same,Potency,Tov112D,inactive
same,"activity, negative = cell killing",[1]; [2],-4.86%
same,"activity, negative = cell killing",[1]; [3],-12.8%
same,"activity, negative = cell killing",[1]; [4],-26.2%
same,Potency,astro,inactive
C[C@H](CS)C(=O)N1CCC[C@H]1C(=O)O,Potency,MCC-26,inactive
same,Potency,MKL-1,inactive
same,Potency,MKL-2,inactive
same,Potency,UISO,inactive
same,Potency,WaGa,inactive
same,Potency,C33A,inactive
same,Potency,CAOV3,inactive
same,Potency,CASKI,inactive
same,Potency,Es-2,inactive
same,Potency,Hek293T,inactive
same,Potency,JEG-3,inactive
same,Potency,PA-1,inactive
same,Potency,Tov-21-G,inactive
same,Potency,Tov112D,inactive
same,"activity, negative = cell killing",[1]; [2],1.21%
same,"activity, negative = cell killing",[1]; [3],-0.196%
same,"activity, negative = cell killing",[1]; [5],-14.4%
same,"activity, negative = cell killing",[1]; [4],-15.5%
same,Potency,astro,inactive
NC/C=C/C(=O)O,Potency,MCC-26,inactive
same,Potency,MKL-1,inactive
same,Potency,MKL-2,inactive
same,Potency,UISO,inactive
same,Potency,WaGa,inactive
same,Potency,C33A,inactive
same,Potency,CAOV3,inactive
same,Potency,CASKI,inactive
same,Potency,Es-2,inactive
same,Potency,Hek293T,inactive
same,Potency,JEG-3,inactive
same,Potency,OV90,inactive
same,Potency,PA-1,inactive
same,Potency,SKOV3,inactive
same,Potency,Tov-21-G,inactive
same,Potency,Tov112D,inactive
same,"activity, negative = cell killing",[1]; [2],-2.84%
same,"activity, negative = cell killing",[1]; [3],-13.4%
same,"activity, negative = cell killing",[1]; [5],-7.07%
same,"activity, negative = cell killing",[1]; [4],-22.1%
CC(C)NCC(O)c1cc(O)cc(O)c1 (centres undefined),Potency,MCC-26,inactive
same,Potency,MKL-1,inactive
same,Potency,UISO,inactive
same,Potency,WaGa,inactive
same,Potency,C33A,inactive
same,Potency,CAOV3,inactive
same,Potency,CASKI,inactive
same,Potency,Es-2,inactive
same,Potency,Hek293T,inactive
same,Potency,JEG-3,inactive
same,Potency,OV90,inactive
same,Potency,PA-1,inactive
same,Potency,SKOV3,inactive
same,Potency,Tov-21-G,inactive
same,Potency,Tov112D,inactive
same,"activity, negative = cell killing",[1]; [2],-18.9%
same,"activity, negative = cell killing",[1]; [3],17.6%
same,"activity, negative = cell killing",[1]; [4],-22.7%
same,Potency,astro,inactive
C=CCc1ccccc1OCC(O)CNC(C)C (centres undefined),Potency,MCC-26,inactive
same,Potency,MKL-1,inactive
same,Potency,MKL-2,inactive
same,Potency,UISO,inactive
same,Potency,WaGa,inactive
same,Potency,C33A,inactive
same,Potency,CASKI,inactive
same,Potency,Es-2,inactive
same,Potency,HeLa,inactive
same,Potency,Hek293T,inactive
same,Potency,JEG-3,inactive
same,Potency,OV90,inactive
same,Potency,PA-1,inactive
same,Potency,SKOV3,inactive
same,Potency,Tov-21-G,inactive
same,Potency,Tov112D,inactive
same,"activity, negative = cell killing",[1]; [2],-18%
same,"activity, negative = cell killing",[1]; [3],-4.74%
same,"activity, negative = cell killing",[1]; [4],-6.66%
